High-throughput results as filed in PubChem BioAssay.
Sampled rows, rich in hits. Any-hit rate of the full collection: about 19%.
HT1080 IDH1KD tx – qHTS for induction of synthetic lethality in tumor cells producing 2HG: qHTS for the HT-1080-IDH1KD cell line | HT-1080 IDH1 knockdown viability, ATP luminescence, 48 h | Potency, µM (top dose mostly 46.1 µM), for the others: at the highest dose activity, negative = toxicity, usual class: cytotoxic | hit rate 2% among 360,000;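 further: potency means the concentration at half of the fitted maximal effect; 0% = DMSO wells and -100% = cell-free medium wells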
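Cytotoxicity counter-line: IDH1KD HT-1080, 48 h, CellTiter-Glo. Curves classed by r2, magnitude and activity.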
DT40 TDP1 CPT – qHTS for Inhibitors of human tyrosyl-DNA phosphodiesterase 1 (TDP1): qHTS in cells in presence of CPT. hit rate 12% among 420,000. chicken DT40 Tdp1-/-;hTDP1 cells + 20 nM CPT, ATP luminescence, 48 h. Potency, µM (highest dose often 46.2 µM), inactives show top-dose activity change, negative = growth inhibition, hits mostly inhibitors; further: potency means the concentration at half of the fitted maximal effect; nearly all actives have a fitted effect of over 55% in size
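Chicken DT40 Tdp1-/- cells complemented with human TDP1, 400 cells/well, exposed to compounds plus 20 nM camptothecin for at least 48 h at 37 C; viability read as ATP content by CellTiter-Glo luminescence.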
uPA surface inh – qHTS for Inhibitors of Cell Surface uPA Generation; cell surface uPA generation assay, qHTS; Potency, µM (doses to about 38.3 µM), for inactives: at the highest dose activity change, negative = inhibition, usual class: inhibitors; hit rate 0.31% among 330,000; active means well fitted inhibition curve with a large enough effect; inconclusive means small, poorly fitted or top-dose-only effect; inactive means no such curve, though single readings can be large or run the other way; tested in mouse RAW 264.7 cells; further: potency means the concentration at half of the fitted maximal effect; nearly all actives have a fitted effect of over 55% in size
HT1080-NT tox – qHTS for induction of synthetic lethality in tumor cells producing 2HG: qHTS for the HT-1080-NT fibrosarcoma cell line; AID 686970, 2013; Potency, µM (doses to about 46.1 µM), for the others: at the top dose activity, negative = less viability, hits mostly cytotoxic; hit rate 1.6% among 360,000; HT-1080-NT fibrosarcoma viability, CellTiter-Glo ATP luminescence, 48 h;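 further: NT is the 2HG producing partner of a matched IDH1 knockdown line; potency means the concentration at half of the fitted maximal effect; 0% = DMSO-treated cells and -100% = media-only wells without cells; nearly all actives have a fitted effect of over 55% in size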
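Viability of the 2HG-overproducing fibrosarcoma line after 48 hours of compound exposure at 37 degrees C was determined by luminescence with CellTiter-Glo, and concentration-effect curves were then fitted and categorized.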
IL-1B inflam inh – qHTS for Inhibitors of Inflammasome Signaling: IL-1-beta AlphaLISA Primary Screen | THP-1 LPS/ATP IL-1B secretion, AlphaLISA, 16 h; stronger effect = lower value | activity change, % at 57.5 µM | hit rate 4.7% among 360,000 | AID 743279, 2014; in the data active means activity change below about -50%; inconclusive means mostly about -30% to -49%
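Secreted IL-1B measured by AlphaLISA bead assay after 16 h compound exposure of THP-1 cells; compounds (final up to 57.5 uM) added 1 h before LPS (250 ng/mL) and ATP (1.25 mM) stimulation; lower signal means less secretion.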
DT40 TDP1 no CPT – qHTS for Inhibitors of human tyrosyl-DNA phosphodiesterase 1 (TDP1): qHTS in cells in absence of CPT. AID 686978, 2013. hit rate 15% among 420,000. Potency, µM (titrated, usually from 46.2 µM), for inactives: top-dose activity change, negative = growth inhibition, usual class: inhibitors. DT40 Tdp1-/- hTDP1 cells, no CPT, ATP luminescence, 48 h; further: potency means the concentration at half of the fitted maximal effect; nearly all actives have a fitted effect of over 55% in size
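Seeded 400 DT40-hTDP1 cells/well (vehicle DMSO, no 20 nM CPT); pinned compounds; ≥48 hr at 37 °C; CellTiter-Glo luminescence as viability measure.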
Numbers without * were called inactive; ? = inconclusive; / = no result shown; ! = not confirmed by another sample; [ ] = remark or other dose. Unless noted, the call rests on the fitted dose curve; in most records, active means well fitted curve in the direction sought with a large enough effect; inconclusive means small, poorly fitted or top-dose-only effect, or another doubt; inactive means no such curve, though single readings can be large; an effect the other way counts as inactive or inconclusive. Unless noted, on the % scale 0 is the no-effect control and ±100 the full control effect.

SMILES | HT1080 IDH1KD tx | DT40 TDP1 CPT | uPA surface inh | HT1080-NT tox | IL-1B inflam inh | DT40 TDP1 no CPT
O=C1N(Cc2ccccc2)CC2(Br)COCOC12O (stereo not drawn) | ? | 2.31µM* | -1.4% | 7.1% | ? | 3.26µM*
CCOC(=O)c1ccc(NC(=O)CN2CCN(C(=O)c3ccco3)CC2)cc1 | -0.9% | -7.1% | 2.7% | -0.1% | 0.3 | -2.8%
CCN(CC)C(=O)C1=C(C)N(Cc2ccccc2)C(=O)C(CC(=O)NCC2CCCCC2)C1 (stereo not drawn) | -0.1% | ? | / | 8.3% | -21.7 | ?
COc1ccc(Cl)cc1-c1cc(C(=O)NCc2cccs2)[nH]n1 | -27.9% | 11.6µM* | / | -29.2% | 5.2 | ?
CC(=O)OCC1OC(n2c(Br)nc3c(=O)[nH]c(N)nc32)C(OC(C)=O)C1OC(C)=O (stereo not drawn) | / | 11.4% | / | / | / | 22.2%
Cc1ccc(Cn2nnc3c(=O)n(CC(=O)OCc4ccccc4)cnc32)cc1 | 8.9% | 18.4µM* | 3.0% | 6.8% | -13.2 | 16.4µM*
Cc1ccc(C2=N/C(=C\N3CCCCC3)C(=O)O2)cc1 | 2.3% | -17.8% | / | 3.0% | -63.4* | -27.9%
C[C@@H]1CCC2[C@](C)(CO)[C@@H](O)CC[C@]2(C)[C@@]12C[C@](CO)(CC(=O)O)CO2 (stereo partly drawn) | 11.9% | 25.8% | 6.6% | 1.5% | -0.1 | -15.0%
COc1ccc(OC)c(C2CC(=O)c3c([nH]c(C(=O)OCC4CCCO4)c3C)C2)c1 (stereo not drawn) | -15.4% | 5.8µM* | ? | -11.0% | -20.7 | 5.17µM*
CCOC(=O)C1CCN(C(=O)c2ccccc2NS(=O)(=O)c2ccccc2)CC1 | 2.3% | 3.3% | -0.1% | 2.1% | 4.7 | -2.4%
COc1ccc(-n2cc(-c3ccccc3)[nH]c2=S)cc1 | -1.0% | 13µM* | -3.0% | -1.6% | 2.9 | 16.4µM*
CCOc1ccc(C(=O)Nc2ccc(NC(=O)c3ccccc3)cc2)cc1Br | 8.2% | -11.7% | 11.5% | -0.2% | 14.1 | 9.5%
CC(/C=N/NC(=O)c1ccc(Br)cc1)=C\c1ccccc1 | -26.9% | -9.5% | -4.7% | -25.5% | -3.3 | -16.6%
CC12CCC(C(=O)C1)C1(C)CCCC(=O)C21 (stereo not drawn) | -3.0% | 9.4% | 1.3% | -3.2% | 16.2 | 0.6%
CCN(C(=O)CN1C(=O)NC2(CCC(C)CC2)C1=O)C1CCCCC1 (stereo not drawn) | 17.3% | 4.2% | / | 17.0% | -0.9 | -28.9%
O=C(N/N=C/c1ccc[nH]1)c1c[nH]c2ccccc12 | -12.1% | 8.5% | 5.0% | -4.6% | 26.6 | 13.6%
O=C(CN1CCN(S(=O)(=O)c2ccc(Cl)cc2)CC1)NC1CC1 | 8.2% | -28.8% | -7.4% | 6.2% | 40.1 | 28.9%
O=C(COC(=O)c1ccc2[nH]c3c(c2c1)CCCC3)NC1CCS(=O)(=O)C1 (stereo not drawn) | -8.7% | ? | -5.4% | 1.1% | -11.5 | ?
COc1nc(N/N=C/c2ccc(-c3ccccc3[N+](=O)[O-])o2)nc(N2CCOCC2)n1 | 8.1% | ? | 11.5% | -0.4% | 0.0 | ?
COc1ccc(Cl)cc1NC(=O)CN(C)C(=O)c1ccc(COc2ccccc2)cc1 | -9.7% | ? | 5.2% | -1.4% | ? | ?
CC(C)c1cccc(OCCN2CCCC2)c1 | 5.8% | 16.1% | 1.0% | 7.8% | 8.6 | 2.1%
CCCCNC(=S)N(Cc1ccco1)Cc1cc2cc3c(cc2[nH]c1=O)OCCO3 | 5.2% | 6.9% | -11.5% | 6.4% | 31.3 | 10.1%
CCN(CC)S(=O)(=O)c1ccc(N2CCN(CCOc3ccc(OC)cc3)CC2)nc1 | -5.1% | 18.4µM* | -2.6% | -21.0% | -23.2 | 20.6µM*
Cc1ccccc1NS(=O)(=O)c1cccc2nsnc12 | 17.5% | 0.0% | -5.6% | 14.0% | 11.1 | -5.0%
Nc1c(Cl)cc(N=Nc2ccccc2)cc1Cl | ? | ? | -1.7% | ? | -5.7 | 13µM*
SMILES | HT1080 IDH1KD tx | DT40 TDP1 CPT | uPA surface inh | HT1080-NT tox | IL-1B inflam inh | DT40 TDP1 no CPT
Cc1ccc(C(=O)NC(=S)Nc2ccc(CN3CCCCC3)cc2)c(C)c1 | ? | -27.0% | -12.7% | ? | -53.3* | ?
C=Cc1ncc(OC)c2c1[nH]c1ccccc12 | ? | 3.66µM* | ? | 16.4µM* | -107.2* | 3.66µM*
Cc1cc(/C=N/NC(=O)c2cccs2)c(C)n1-c1ccccc1 | ? | 16.4µM* | -7.9% | ? | -4.9 | 13µM*
C/C(=N\NC(=O)C(c1ccccc1)c1ccccc1)c1ccccn1 | 5.8µM* | 4.61µM* | 0.7% | 9.2µM* | -96.6* | 4.61µM*
CCCn1c2ccccc2c2nnc(SC(CC)C(=O)Nc3cc(C)on3)nc21 (stereo not drawn) | -12.6% | ? | -11.2% | -12.6% | ? | 29.1µM*
O=P(c1ccccc1)(c1ccccc1)c1cc(S(=O)(=O)O)ccc1O | 6.6% | -1.5% | 7.1% | 2.1% | 3.5 | 20.5%
CC(=O)Nc1ccc(-c2csc(Nc3ccc(S(N)(=O)=O)cc3)n2)cc1 | 1.8% | 9.0% | 6.3% | -9.0% | -2.0 | -4.2%
Cc1cccc(-n2ncc3c(NCc4ccco4)ncnc32)c1 | ? | 13µM* | -9.3% | ? | -8.6 | 11.6µM*
O=C(C[n+]1ccc2ccccc2c1)Nc1cc(C(F)(F)F)ccc1Cl | -19.1% | 20.6µM* | -1.3% | -4.9% | -58.4* | ?
O=S(=O)(c1ccc2ncsc2c1)N1CCN(c2nc(-c3cccs3)nc3ccccc23)CC1 | 17.7% | 5.3% | / | 15.9% | / | ?
CC(=O)c1ccc(OCc2cc(C(=O)N(C)Cc3ncc(C)[nH]3)no2)cc1 | 0.5% | 9.2% | -4.5% | 1.5% | -1.8 | 11.1%
CCCCc1ccc(NC(=S)NCc2ccc(OC)cc2)cc1 | ? | ? | 2.0% | -14.1% | -9.0 | 18.4µM*
CC(=O)Nc1cc(-c2ccc(F)cc2)cn2c(-c3ccc(F)cc3)cnc12 | ? | 16.4µM* | / | ? | -5.3 | 18.4µM*
COc1ccc(NC(=O)CC2C(=O)N(C)C(=S)N2Cc2cccs2)cc1 (stereo not drawn) | -7.4% | 11.9% | -7.0% | -7.9% | -7.6 | -23.9%
Cc1cc(C(=O)NCc2nc(-c3cccc(NC(=O)c4ccccc4)c3)oc2C)nc(C)n1 | / | -4.4%[9.04 µM] | / | / | / | -18.1%
COC(=O)c1ccc(Oc2ccc(S(=O)(=O)N3CCCCC3)cc2N)cc1 | -14.7% | ? | -6.3% | ? | 12.2 | 16.4µM*
CCCn1c(SCC(=O)N2CCc3ccccc3C2)nc(O)cc1=O | -8.7% | -12.3% | 5.8% | 1.2% | 15.2 | -4.9%
